# PubChem BioAssay (NCATS)
# A number with no mark means an inactive call. Records with an inconclusive call do not appear. Where a call stands in place of a potency, no number is given. The source made the active and inactive calls. Unless noted, calls come from the whole dose curve; as a rule, active = well fitted curve in the direction sought with a large enough effect; inconclusive = small, poorly fitted or top-dose-only effect, or another doubt; inactive = no such curve, though single readings can be large; an effect the other way counts as inactive or inconclusive.
# How the values were obtained:
# [1] = Inducers of the Endoplasmic Reticulum Stress Response (ERSR) in human glioma: Validation (AID 504836)
# Procedure, shortened: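 Stably transfected U87-MG human glioma cells carrying a GRP78-based luminescent sensor were seeded at 1000 cells/well, pin-dosed with compounds and incubated 16 h. Luciferase reagent was then added, and end-point luminescence was read after 10 min at room temperature.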
# [2] = molecular target: Ubiquitin carboxyl-terminal hydrolase 1 (Homo sapiens) (UniProt O94782); experiment: Inhibitors of USP1/UAF1: Pilot qHTS (AID 504865); note: nearly all actives have a fitted effect of over 35% in size; note: potency is the fitted concentration of half-maximal effect
# Procedure, shortened: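 Kinetic fluorescence assay: 1nM USP1/UAF1, 15 min compound preincubation, then 150nM Ub-Rho; 480/540 nm.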
# [3] = molecular target: Alpha-galactosidase (Coffea arabica) (UniProt Q42656); experiment: Counterscreen for Glucocerebrosidase Inhibitors: qHTS Assay for Coffee Bean alpha-Galactosidase at pH 4.5 (AID 957); note: series mostly up to about 77 µM
# Procedure, shortened: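 AC50 values derive from Hill-equation modeling of concentration-response data, normalized to no-enzyme and full-activity controls. The pH 4.5 citrate assay used 2 nM coffee bean enzyme and 80 uM fluorogenic substrate for 20 min.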
# [4] = molecular target: Alpha-galactosidase (Coffea arabica) (UniProt Q42656); experiment: Counterscreen for Glucocerebrosidase Inhibitors: qHTS Assay for Coffee Bean alpha-Galactosidase at pH 5.9 (AID 998)
# Procedure, shortened: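 Green coffee bean enzyme (2 nM final) was incubated with compounds (0.7 nM–77 uM) and 4-methylumbelliferyl alpha-D-galactopyranoside (80 uM) in citrate buffer pH 5.9, 20 min at room temperature. High-pH stop; fluorescence 365/440 nm; AC50 from Hill fits.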
# [5] = molecular target: Cytochrome P450 3A4 (Homo sapiens) (UniProt P08684); experiment: qHTS Assay for Inhibitors and Substrates of Cytochrome P450 3A4 (AID 884); note: series mostly up to about 57 µM; nearly all actives have a fitted effect of over 50% in size
# Procedure, shortened: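 20 nM human CYP3A4 with 25 uM Luciferin-PPXE (at KM) in 200 mM KPO4, preincubated 10 min with compound; NADPH regeneration started a 60 min RT reaction. Luciferin detected by luminescence, normalized to 57 uM ketoconazole as full inhibition.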
# [6] = molecular target: DNA dC->dU-editing enzyme APOBEC-3G (Homo sapiens) (UniProt Q9HC16); experiment: qHTS for inhibitors of Vif-A3G interactions: Validation (AID 588379)
# Procedure, shortened: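 HeLa cells stably expressing Vif and A3G-eYFP, 700 cells/well, incubated overnight at 37 deg C, then exposed to compound overnight at 37 deg C. Inhibition of Vif-mediated degradation read as increased yellow fluorescence (Ex 488/Em 500-530) by laser-scanning cytometry.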
# [7] = Confirmation and Secondary Assay for Modulators of Hemoglobin Beta Chain Splicing at IVS2 654 locus (AID 910);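 note: per-well total GFP intensity by laser scanning cytometry after 2-day treatment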
# Procedure, shortened: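 HeLa cells stably carrying EGFP interrupted by mutant beta-globin IVS2-654 intron (CMV-driven) were treated with compound for 2 days at 37C; corrected splicing was scored as total peak GFP intensity per well (488 nm excitation, 500-520 nm emission).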
# [8] = Confirmation and Secondary Assay for Modulators of Hemoglobin Beta Chain Splicing at IVS2 705 locus (AID 930);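 note: HeLa cells stably expressing the EGFP-705 splicing reporter; GFP fluorescence per well restored by corrected splicing of the IVS2-705 intron in EGFP; series mostly up to about 46 µM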
# Procedure, shortened: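 HeLa IVS2-705 EGFP reporter cells, 500/well, compound 2 d at 37C; correct splicing yields fluorescent EGFP. Control: 500 nM antisense PNA. Read-out: total peak GFP intensity.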
# [9] = molecular target: Estrogen receptor (Homo sapiens) (UniProt P03372); experiment: qHTS assay for small molecule antagonists of estrogen receptor alpha signaling (AID 588513; active = well fitted curve in the direction sought with a large enough effect in the signal ratio, with a control signal flat, not every such curve was filed as active; the % refers to the signal ratio; note: potency is the fitted concentration of half-maximal effect)
# Procedure, shortened: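 Cells were plated at 5000/well and incubated 4 h at 37 C. Compounds were added as 1:2 dilution series, duplicates. 17-beta-estradiol (0.5nM final) was added for 18 h before CCF4 detection.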
# [10] = molecular target: Androgen receptor (Homo sapiens) (UniProt P10275); experiment: qHTS assay for small molecule antagonists of androgen receptor signaling (AID 588516; active = well fitted curve in the direction sought with a large enough effect in the signal ratio, with a control signal flat, not every such curve was filed as active; the % refers to the signal ratio; note: potency is the fitted concentration of half-maximal effect)
# Procedure, shortened: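 Antagonist-mode qHTS: inhibition of R1881 (10 nM)-driven beta-lactamase expression in GripTite HEK 293 cells is measured after 16 h; values are Hill-derived IC50s normalized between R1881 and DMSO wells.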
# [11] = molecular target: Glucocorticoid receptor (Homo sapiens) (UniProt P04150); experiment: qHTS assay for small molecule agonists of glucocorticoid receptor signaling (AID 588532; active = well fitted curve in the direction sought with a large enough effect in the signal ratio, with a control signal flat; the % refers to the signal ratio); conditions: HeLa MMTV-bla, beta-lactamase ratio, agonist, 18 h; activation: stronger effect = higher value, percent of dexamethasone control, DMSO zero
# Procedure, shortened: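 Stimulation of a glucocorticoid response element-driven beta-lactamase gene was measured in HeLa cells. Responses were scaled between DMSO basal and 0.1 uM dexamethasone, then fitted for half-maximal stimulation.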
# [12] = molecular target: Vitamin D3 receptor (Homo sapiens) (UniProt P11473); experiment: qHTS assay for small molecule agonists of vitamin D receptor signaling (AID 588543; calls by dose curve)
# Procedure, shortened: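 qHTS in agonist mode: compound titrations stimulate a VDR-driven β-lactamase reporter in HEK293T cells over 16 h at 37 °C. Response normalized to 50 nM 1α,25-dihydroxyvitamin D3 = 100%, DMSO = 0%; Hill fitting gives EC50 and maximal response.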
# [13] = molecular target: Thyroid hormone receptor beta (Homo sapiens) (UniProt P10828); experiment: qHTS assay for small molecule agonists of thyroid hormone receptor beta signaling (AID 588545; calls by dose curve)
# Procedure, shortened: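 Cells (2500/well) were seeded, incubated 4 hrs at 37 C, dosed with a compound series, incubated 18 hrs, loaded with CCF4 dye for 2 hrs at RT, then read for fluorescence. Data were scaled between DMSO (0%) and 10 nM T3 (100%).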
# [14] = qHTS assay for small molecule agonists of the antioxidant response element (ARE) signaling pathway (AID 651741; active = well fitted activation curve with a large enough effect in the signal ratio; the % refers to the signal ratio; note: potency is the fitted concentration of half-maximal effect)
# Procedure, shortened: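 ARE-bla HepG2 cells (beta-lactamase reporter under ARE control) were plated at 2,000 cells/well, preincubated 5 h at 37 C/5% CO2, then treated with DMSO-dissolved compounds for 16 h at 37 C; LiveBLAzer B/G FRET substrate added, fluorescence read after 2 h at room temperature.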
# [15] = qHTS assay for environmental chemicals that activate the Aryl hydrocarbon Receptor (AhR) signaling pathway (AID 651777); conditions: 1A2-DRE human hepatoma cells, luciferase, 24 h; activation: stronger effect = higher value; note: nearly all actives have a fitted effect of over 15% in size
# Procedure, shortened: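 Concentration–response screening used 1,200 1A2-DRE cells per well, 24 hr compound exposure (37 C, 5% CO2), and One-Glo luminescence as the AhR-driven CYP1A2 reporter signal.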
# [16] = molecular target: Peroxisome proliferator-activated receptor alpha (Homo sapiens) (UniProt Q07869); experiment: qHTS assay for small molecule agonists of the peroxisome proliferator-activated receptor alpha (PPARalpha) signaling pathway (AID 651778); conditions: PathHunter PPARalpha complementation, chemiluminescence, 6 h; max response: stronger effect = higher value
# Procedure, shortened: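 Cells plated at 2,000/well and held overnight at 37 C, 5% CO2, then compound added by pin tool for 6 hr; after PathHunter detection reagent and 60 min at room temperature, chemiluminescence from enzyme complementation was read.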
# [17] = qHTS assay for small molecule agonists of the antioxidant response element (ARE) signaling pathway measured by Nrf2-dependant transcriptional activity - cell viability counter screen (AID 720653; active = well fitted curve in the direction sought with a large enough effect in the repeat runs; an effect the other way counts as inactive or inconclusive; note: potency is the fitted concentration of half-maximal effect); conditions: ARE-bla HepG2 viability, CellTiter-Glo ATP luminescence, 16 h; max response: stronger effect = lower value
# Procedure, shortened: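 ARE-bla HepG2 cells (2,000/well) rested 5 hrs at 37C/5% CO2, then exposed to compounds in DMSO for 16 hrs. Viability was read in the same wells as intracellular ATP by luminescence, 30 min at room temperature after reagent addition.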
# [18] = qHTS assay for cell viability of the p53RE-bla HCT-116 cell line (AID 743292); note: nearly all actives have a fitted effect of over 55% in size
# Procedure, shortened: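 Compound-exposed HCT-116 (p53RE-bla) cells, 4,000 per well, were kept 16 h at 37 C following a 5 h preincubation. Cell number was estimated from total ATP by CellTiter-Glo luminescence read after 30 min at room temperature.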
# [19] = qHTS assay for small molecule activators of the human pregnane X receptor (PXR) signaling pathway (AID 720659; call rule not given here)
# Ubiquitin carboxyl-terminal hydrolase 1 (Homo sapiens), sequence (O94782 whole entry, looked up): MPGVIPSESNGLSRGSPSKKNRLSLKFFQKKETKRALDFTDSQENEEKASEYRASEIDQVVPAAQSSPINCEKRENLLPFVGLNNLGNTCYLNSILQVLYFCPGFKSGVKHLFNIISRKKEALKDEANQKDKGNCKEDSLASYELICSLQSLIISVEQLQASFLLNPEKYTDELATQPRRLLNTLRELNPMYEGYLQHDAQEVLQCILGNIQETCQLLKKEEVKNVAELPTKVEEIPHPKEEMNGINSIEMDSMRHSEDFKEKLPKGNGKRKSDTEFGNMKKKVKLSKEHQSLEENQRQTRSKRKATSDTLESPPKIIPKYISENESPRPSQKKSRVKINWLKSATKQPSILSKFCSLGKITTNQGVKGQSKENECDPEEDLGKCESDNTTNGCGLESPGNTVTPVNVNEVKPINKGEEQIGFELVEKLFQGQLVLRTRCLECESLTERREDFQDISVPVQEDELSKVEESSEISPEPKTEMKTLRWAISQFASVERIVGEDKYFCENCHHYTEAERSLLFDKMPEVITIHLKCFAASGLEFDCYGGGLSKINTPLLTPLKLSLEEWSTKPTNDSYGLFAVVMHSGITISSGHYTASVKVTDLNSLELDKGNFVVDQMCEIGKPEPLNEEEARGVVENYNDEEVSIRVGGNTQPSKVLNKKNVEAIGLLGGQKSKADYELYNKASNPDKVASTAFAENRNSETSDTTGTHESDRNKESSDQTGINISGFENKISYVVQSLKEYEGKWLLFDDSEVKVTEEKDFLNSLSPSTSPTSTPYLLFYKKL
# Cytochrome P450 3A4 (Homo sapiens), sequence (P08684 whole entry, looked up): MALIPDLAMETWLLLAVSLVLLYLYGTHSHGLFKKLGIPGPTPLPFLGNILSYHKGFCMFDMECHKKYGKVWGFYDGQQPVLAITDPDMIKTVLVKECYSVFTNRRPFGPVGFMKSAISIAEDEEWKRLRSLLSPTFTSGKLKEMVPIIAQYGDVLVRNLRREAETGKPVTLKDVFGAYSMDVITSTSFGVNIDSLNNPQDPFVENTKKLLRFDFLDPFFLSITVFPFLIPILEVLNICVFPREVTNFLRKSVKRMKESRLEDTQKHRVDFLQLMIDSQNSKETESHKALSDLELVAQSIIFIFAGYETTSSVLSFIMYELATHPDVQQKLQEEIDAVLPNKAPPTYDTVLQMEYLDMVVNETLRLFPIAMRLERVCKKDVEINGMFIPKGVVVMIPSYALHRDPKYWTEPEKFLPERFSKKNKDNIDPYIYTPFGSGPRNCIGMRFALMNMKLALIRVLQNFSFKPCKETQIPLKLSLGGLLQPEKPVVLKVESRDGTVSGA
# Alpha-galactosidase (Coffea arabica), sequence (Q42656 whole entry, looked up): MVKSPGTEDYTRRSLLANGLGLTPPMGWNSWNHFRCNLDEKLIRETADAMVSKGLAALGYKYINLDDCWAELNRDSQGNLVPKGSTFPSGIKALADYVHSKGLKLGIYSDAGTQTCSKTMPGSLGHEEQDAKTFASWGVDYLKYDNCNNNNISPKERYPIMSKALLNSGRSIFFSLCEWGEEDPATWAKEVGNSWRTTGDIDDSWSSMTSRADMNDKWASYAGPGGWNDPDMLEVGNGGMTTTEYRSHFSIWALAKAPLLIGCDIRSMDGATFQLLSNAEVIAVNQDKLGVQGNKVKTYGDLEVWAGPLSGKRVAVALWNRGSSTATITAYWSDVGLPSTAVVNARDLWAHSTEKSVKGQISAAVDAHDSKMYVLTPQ
# Thyroid hormone receptor beta (Homo sapiens), sequence (P10828 whole entry, looked up): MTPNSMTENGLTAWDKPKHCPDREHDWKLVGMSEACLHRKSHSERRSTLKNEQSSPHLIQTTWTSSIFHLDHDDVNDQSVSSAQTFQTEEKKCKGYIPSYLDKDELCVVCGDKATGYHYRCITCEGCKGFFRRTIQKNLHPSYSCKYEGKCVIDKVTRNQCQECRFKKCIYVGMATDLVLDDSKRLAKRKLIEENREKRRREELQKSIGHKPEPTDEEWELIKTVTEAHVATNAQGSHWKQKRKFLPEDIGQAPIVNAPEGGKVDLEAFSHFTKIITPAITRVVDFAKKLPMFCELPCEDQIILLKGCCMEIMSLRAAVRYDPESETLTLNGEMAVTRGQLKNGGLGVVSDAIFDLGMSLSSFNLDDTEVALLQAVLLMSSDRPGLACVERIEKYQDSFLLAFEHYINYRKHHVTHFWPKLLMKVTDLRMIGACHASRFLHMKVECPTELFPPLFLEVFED
# Estrogen receptor (Homo sapiens), sequence (P03372 whole entry, looked up): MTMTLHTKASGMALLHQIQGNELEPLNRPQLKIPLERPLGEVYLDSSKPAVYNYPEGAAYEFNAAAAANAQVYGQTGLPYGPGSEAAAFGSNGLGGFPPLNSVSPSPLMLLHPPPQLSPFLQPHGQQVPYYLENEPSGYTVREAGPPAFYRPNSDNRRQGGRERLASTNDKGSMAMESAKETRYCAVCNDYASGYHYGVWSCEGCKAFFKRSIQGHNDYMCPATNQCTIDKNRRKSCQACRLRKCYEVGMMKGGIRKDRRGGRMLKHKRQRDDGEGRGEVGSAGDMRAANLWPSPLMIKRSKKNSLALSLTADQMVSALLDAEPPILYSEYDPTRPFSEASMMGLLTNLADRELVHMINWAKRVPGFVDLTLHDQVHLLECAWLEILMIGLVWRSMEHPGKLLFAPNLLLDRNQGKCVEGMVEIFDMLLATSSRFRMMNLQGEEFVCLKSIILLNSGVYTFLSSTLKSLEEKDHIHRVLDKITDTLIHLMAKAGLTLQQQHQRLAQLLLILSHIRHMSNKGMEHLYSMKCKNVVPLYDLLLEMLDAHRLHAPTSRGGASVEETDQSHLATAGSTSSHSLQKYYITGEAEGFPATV
# Peroxisome proliferator-activated receptor alpha (Homo sapiens), sequence (Q07869 whole entry, looked up): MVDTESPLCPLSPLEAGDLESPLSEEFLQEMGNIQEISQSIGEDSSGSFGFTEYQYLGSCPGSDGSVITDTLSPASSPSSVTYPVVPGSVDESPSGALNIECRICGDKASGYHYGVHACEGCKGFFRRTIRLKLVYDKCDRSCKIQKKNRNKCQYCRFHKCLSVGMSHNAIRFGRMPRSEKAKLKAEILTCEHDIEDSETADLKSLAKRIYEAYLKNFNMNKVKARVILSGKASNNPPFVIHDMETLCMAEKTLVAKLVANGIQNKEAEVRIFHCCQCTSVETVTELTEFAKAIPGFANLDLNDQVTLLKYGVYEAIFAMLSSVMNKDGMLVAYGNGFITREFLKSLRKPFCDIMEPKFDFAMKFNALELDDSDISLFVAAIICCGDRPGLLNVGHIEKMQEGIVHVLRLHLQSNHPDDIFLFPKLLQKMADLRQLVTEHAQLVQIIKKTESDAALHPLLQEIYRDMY
# DNA dC->dU-editing enzyme APOBEC-3G (Homo sapiens), sequence (Q9HC16 whole entry, looked up): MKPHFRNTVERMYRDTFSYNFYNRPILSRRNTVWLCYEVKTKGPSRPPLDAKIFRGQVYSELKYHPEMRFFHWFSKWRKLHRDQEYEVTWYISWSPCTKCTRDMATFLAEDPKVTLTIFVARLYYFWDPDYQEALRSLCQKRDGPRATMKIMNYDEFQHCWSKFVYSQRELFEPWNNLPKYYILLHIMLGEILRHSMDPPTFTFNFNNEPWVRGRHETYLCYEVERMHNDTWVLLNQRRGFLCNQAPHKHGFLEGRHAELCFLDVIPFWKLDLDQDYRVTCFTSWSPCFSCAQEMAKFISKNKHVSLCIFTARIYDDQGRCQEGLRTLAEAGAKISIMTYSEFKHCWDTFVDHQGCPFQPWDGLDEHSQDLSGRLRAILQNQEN
# Vitamin D3 receptor (Homo sapiens), sequence (P11473 whole entry, looked up): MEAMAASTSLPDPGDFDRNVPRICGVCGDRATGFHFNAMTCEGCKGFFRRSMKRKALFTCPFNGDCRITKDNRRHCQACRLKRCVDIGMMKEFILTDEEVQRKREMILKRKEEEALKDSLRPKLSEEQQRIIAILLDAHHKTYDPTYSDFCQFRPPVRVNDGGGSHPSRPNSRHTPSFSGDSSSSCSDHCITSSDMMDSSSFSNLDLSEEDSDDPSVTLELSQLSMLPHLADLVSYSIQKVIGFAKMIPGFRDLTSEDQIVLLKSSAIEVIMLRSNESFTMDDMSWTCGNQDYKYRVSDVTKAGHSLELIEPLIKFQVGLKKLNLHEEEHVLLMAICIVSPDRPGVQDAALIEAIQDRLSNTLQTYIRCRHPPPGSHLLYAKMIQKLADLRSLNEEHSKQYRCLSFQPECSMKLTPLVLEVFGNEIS
# Androgen receptor (Homo sapiens), sequence (P10275 whole entry, looked up): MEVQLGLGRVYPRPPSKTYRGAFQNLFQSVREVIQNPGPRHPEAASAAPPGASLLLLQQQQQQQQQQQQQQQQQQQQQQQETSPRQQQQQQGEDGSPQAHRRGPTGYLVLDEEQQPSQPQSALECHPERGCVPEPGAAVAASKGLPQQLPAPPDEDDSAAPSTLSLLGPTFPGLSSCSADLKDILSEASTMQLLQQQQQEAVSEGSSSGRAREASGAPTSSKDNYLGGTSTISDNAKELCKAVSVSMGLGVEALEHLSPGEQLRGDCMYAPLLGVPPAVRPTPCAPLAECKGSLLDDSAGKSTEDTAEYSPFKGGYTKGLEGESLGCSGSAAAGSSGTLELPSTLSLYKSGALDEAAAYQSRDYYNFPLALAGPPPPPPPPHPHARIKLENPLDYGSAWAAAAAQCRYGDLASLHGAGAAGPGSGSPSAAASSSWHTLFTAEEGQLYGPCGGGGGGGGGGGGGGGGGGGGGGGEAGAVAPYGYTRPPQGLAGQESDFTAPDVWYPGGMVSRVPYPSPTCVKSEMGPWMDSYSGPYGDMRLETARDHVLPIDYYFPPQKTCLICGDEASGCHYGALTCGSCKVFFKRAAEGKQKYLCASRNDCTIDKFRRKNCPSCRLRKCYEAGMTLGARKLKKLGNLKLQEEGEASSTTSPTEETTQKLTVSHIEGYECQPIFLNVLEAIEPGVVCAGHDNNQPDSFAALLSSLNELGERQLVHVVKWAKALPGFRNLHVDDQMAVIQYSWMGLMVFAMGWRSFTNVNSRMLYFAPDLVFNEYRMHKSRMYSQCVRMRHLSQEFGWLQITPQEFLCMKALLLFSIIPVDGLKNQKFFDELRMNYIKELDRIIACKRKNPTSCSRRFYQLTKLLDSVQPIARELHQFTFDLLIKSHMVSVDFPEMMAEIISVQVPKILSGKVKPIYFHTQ
smiles,measurement,setting,value
Oc1ccc(/C=C/c2ccc(/C=C/c3ccc(O)cc3)c(Br)c2)cc1,outcome,[1],inactive
O=C(CCCCCN1CCN(c2ccccc2-c2ccccc2)CC1)NC1CCCc2ccccc21 (stereo not drawn),outcome,[1],inactive
CC(=O)OC1C([N+]2(C)CCCCC2)C[C@H]2C3CC[C@H]4C[C@H](OC(C)=O)C([N+]5(C)CCCCC5)CC4(C)C3CCC12C (stereo partly drawn),Potency,[2],inactive
NCC1O[C@@H](O[C@H]2C(O)C(O[C@@H]3C(O[C@H]4OC(CO)C(O)C(O)C4N)C(N)CC(N)[C@H]3O)O[C@@H]2CO)C(N)C(O)C1O (stereo partly drawn),Potency,[2],inactive
CCN(c1nc(N)c(C(=O)N=C(N)N)nc1Cl)C(C)C,outcome,[3],inactive
same,outcome,[4],inactive
same,outcome,[1],inactive
C/C=C1/C[C@@H](C)[C@](O)(CO)C(=O)OCC2=CCN3CC[C@@H](OC1=O)C23 (stereo partly drawn),Potency,[5],inactive
same,Potency,[2],inactive
same,outcome,[6],inactive
C=C1C(=O)O[C@@H]2[C@H]3O[C@]3(C)CCC=C(C)CC[C@@H]12,outcome,[1],inactive
CC1COC2=C1C(=O)C(=O)c1c2ccc2c1CCCC2(C)C (stereo not drawn),Potency,[2],79.4 µM (active)
CC(C)n1c(/C=C\[C@@H](O)C[C@@H](O)CC(=O)O)c(-c2ccc(F)cc2)c2ccccc21,Potency,[2],inactive
CC(C)N(C(=O)CCl)c1ccccc1,Potency,[5],inactive
same,Potency,[7],inactive
same,outcome,[8],inactive
same,Potency,[2],inactive
same,Potency,[9],15.8 µM [inhibitor] (active)
same,Potency,[10],39.8 µM (active)
same,activation,[11],-11.4%
same,outcome,[12],inactive
same,Potency,[13],inactive
same,Potency,[14],17.2 µM (active)
same,activation,[15],-1.87%
same,max response,[16],-1.12%
same,Potency,[17],39.8 µM (active)
same,Potency,[18],inactive
same,outcome,[19],inactive
